In PubChem BioAssay AID1159580 (chemical genetic matrix, 2015):
“And” between values parts separate entries of the source, which are not always exact repeats. Equal entries are not always repeated. Among all 5,500 compounds or so, about 2,000 (36%) were called active. Another 18% or so got no clear call; they are omitted. Cut-off read from the data, not from the text of the source: active = normalized growth mostly below about 0.91 (no sharp cut-off); inconclusive = no clear call, values can overlap the other calls; inactive = mostly above about 0.92. The list shows a part of the results.

Experiment: chemical genetic growth profiling, strain panel (AID 1159580);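 note: tested at 20 µM; growth read once vehicle control cultures reached saturation at 30 °C; 1 = growth at the plate median or of vehicle wells; lower values mean less growth of the strain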
Settings: growth OD

Measured: normalized growth

Cc1ccc(/C(=C\CN2CCCC2)c2ccccn2)cc1
inactive: S. cerevisiae deletion strains, locus YJR075W, strain HOC1, active compounds read low 1.01 and 0.98 | S. cerevisiae deletion strains, locus YKL009W, strain mrt4, active compounds read low 0.996 | S. cerevisiae deletion strains, locus YKL068W, active compounds read low 0.999 | S. cerevisiae deletion strains, locus YKL085W, strain MDH1 (second series), active compounds read low 1.01 | S. cerevisiae deletion strains, locus YKL085W, strain MDH1, active compounds read low 1.01 | S. cerevisiae deletion strains, locus YKL160W, strain elf1, active compounds read low 1.03 | S. cerevisiae deletion strains, locus YKL190W, strain CNB1, active compounds read low 1.02 | S. cerevisiae deletion strains, locus YKR001C, strain vps1, active compounds read low 0.986 | S. cerevisiae deletion strains, locus YKR026C, strain gcn3, active compounds read low 1 | S. cerevisiae deletion strains, locus YKR091W, strain srl3, active compounds read low 0.991 | S. cerevisiae deletion strains, locus YLL001W, strain dnm1, active compounds read low 1.04 | S. cerevisiae deletion strains, locus YLL026W, active compounds read low 1.04 | S. cerevisiae deletion strains, locus YLL041C, strain sdh2, active compounds read low 1.01 | S. cerevisiae deletion strains, locus YLR027C, strain aat2, active compounds read low 1.04 | S. cerevisiae deletion strains, locus YLR039C, strain RIC1, active compounds read low 1.03 | S. cerevisiae deletion strains, locus YLR058C, strain SHM2, active compounds read low 1.01 | S. cerevisiae deletion strains, locus YLR102C, strain apc9, active compounds read low 0.998 | S. cerevisiae deletion strains, locus YLR113W, strain HOG1, active compounds read low 1.02 | S. cerevisiae deletion strains, locus YLR221C, strain rsa3, active compounds read low 0.977 | S. cerevisiae deletion strains, locus YLR258W, strain gsy2, active compounds read low 0.986 | S. cerevisiae deletion strains, locus YLR262C, strain YPT6 (second series), active compounds read low 1.02 | S. cerevisiae deletion strains, locus YLR262C, strain YPT6, active compounds read low 1.01 | S. cerevisiae deletion strains, locus YLR268W, strain sec22, active compounds read low 0.999 | S. cerevisiae deletion strains, locus YLR320W, strain mms22, active compounds read low 0.973 | S. cerevisiae deletion strains, locus YLR330W, strain CHS5, active compounds read low 1.01 | S. cerevisiae deletion strains, locus YLR342W, strain FKS1 (second series), active compounds read low 0.997 | S. cerevisiae deletion strains, locus YLR342W, strain FKS1, active compounds read low 1.02 | S. cerevisiae deletion strains, locus YLR357W, strain rsc2, active compounds read low 0.992 | S. cerevisiae deletion strains, locus YLR370C, strain arc18, active compounds read low 1.01 | S. cerevisiae deletion strains, locus YLR371W, strain rom2, active compounds read low 1.01 | S. cerevisiae deletion strains, locus YLR384C, strain iki3, active compounds read low 1 | S. cerevisiae deletion strains, locus YLR418C, strain cdc73, active compounds read low 0.991 | S. cerevisiae deletion strains, locus YML016C, strain PPZ1, active compounds read low 1 | S. cerevisiae deletion strains, locus YML032C, strain rad52, active compounds read low 1 | S. cerevisiae deletion strains, locus YML120C, strain ndi1, active compounds read low 1.05 | S. cerevisiae deletion strains, locus YML124C, strain tub3, active compounds read low 0.995 | S. cerevisiae deletion strains, locus YMR058W, strain fet3, active compounds read low 1.02 | S. cerevisiae deletion strains, locus YMR078C, strain ctf18, active compounds read low 0.997 | S. cerevisiae deletion strains, locus YMR125W, strain sto1, active compounds read low 1.02 | S. cerevisiae deletion strains, locus YMR129W, active compounds read low 1.01 | S. cerevisiae deletion strains, locus YMR205C, strain PFK2, active compounds read low 1.02 | S. cerevisiae deletion strains, locus YMR223W, strain ubp8, active compounds read low 0.998 | S. cerevisiae deletion strains, locus YMR231W, strain pep5, active compounds read low 0.999 | S. cerevisiae deletion strains, locus YMR263W, strain SAP30, active compounds read low 1.01 and 0.981 | S. cerevisiae deletion strains, locus YMR307W, strain GAS1, active compounds read low 0.983 and 0.987 | S. cerevisiae deletion strains, locus YNL067W, strain RPL9B, active compounds read low 1 | S. cerevisiae deletion strains, locus YNL071W, strain lat1, active compounds read low 0.986 | S. cerevisiae deletion strains, locus YNL128W, strain TEP1, active compounds read low 1.02 | S. cerevisiae deletion strains, locus YNL153C, strain GIM3, active compounds read low 1.01 | S. cerevisiae deletion strains, locus YNL175C, strain NOP13, active compounds read low 0.996 | S. cerevisiae deletion strains, locus YNL183C, strain NPR1, active compounds read low 0.952 | S. cerevisiae deletion strains, locus YNL197C, strain WHI3, active compounds read low 1.01 | S. cerevisiae deletion strains, locus YNL209W, strain ssb2, active compounds read low 0.996 | S. cerevisiae deletion strains, locus YNL224C, strain SQS1, active compounds read low 0.989 | S. cerevisiae deletion strains, locus YNL233W, strain BNI4, active compounds read low 1.01 | S. cerevisiae deletion strains, locus YNL248C, strain rpa49, active compounds read low 0.992 | S. cerevisiae deletion strains, locus YNL250W, strain rad50, active compounds read low 1 | S. cerevisiae deletion strains, locus YNL271C, strain bni1, active compounds read low 0.986 | S. cerevisiae deletion strains, locus YNL298W, strain CLA4, active compounds read low 1 | S. cerevisiae deletion strains, locus YNL307C, strain MCK1, active compounds read low 1.01 | S. cerevisiae deletion strains, locus YNL322C, strain KRE1 (second series), active compounds read low 1.01 | S. cerevisiae deletion strains, locus YNL322C, strain KRE1, active compounds read low 1.01 | S. cerevisiae deletion strains, locus YNR049C, strain mso1, active compounds read low 1.01 | S. cerevisiae deletion strains, locus YNR052C, strain pop2, active compounds read low 1 | S. cerevisiae deletion strains, locus YOL006C, strain TOP1, active compounds read low 1 | S. cerevisiae deletion strains, locus YOL012C, strain htz1 1.12 | S. cerevisiae deletion strains, locus YOL147C, strain pex11, active compounds read low 0.992 | S. cerevisiae deletion strains, locus YOR001W, strain rrp6, active compounds read low 1.02 | S. cerevisiae deletion strains, locus YOR061W, strain CKA2, active compounds read low 1.01 | S. cerevisiae deletion strains, locus YOR069W, strain VPS5, active compounds read low 1.01 | S. cerevisiae deletion strains, locus YOR070C, strain gyp1, active compounds read low 0.992 | S. cerevisiae deletion strains, locus YOR080W, strain dia2, active compounds read low 1.02 | S. cerevisiae deletion strains, locus YOR083W, strain WHI5 (second series), active compounds read low 0.985 | S. cerevisiae deletion strains, locus YOR083W, strain WHI5, active compounds read low 1 | S. cerevisiae deletion strains, locus YOR106W, strain vam3, active compounds read low 1.05 | S. cerevisiae deletion strains, locus YOR136W, strain idh2, active compounds read low 1 | S. cerevisiae deletion strains, locus YOR144C, strain elg1, active compounds read low 0.995 | S. cerevisiae deletion strains, locus YOR184W, strain ser1, active compounds read low 1 | S. cerevisiae deletion strains, locus YOR231W, strain MKK1, active compounds read low 0.984 | S. cerevisiae deletion strains, locus YOR265W, strain rbl2, active compounds read low 1.01 | S. cerevisiae deletion strains, locus YOR270C, strain vph1, active compounds read low 0.985 | S. cerevisiae deletion strains, locus YOR290C, strain snf2, active compounds read low 0.96 | S. cerevisiae deletion strains, locus YOR316C, strain cot1, active compounds read low 1 | S. cerevisiae deletion strains, locus YPL051W, strain arl3, active compounds read low 1.02 | S. cerevisiae deletion strains, locus YPL055C, strain LGE1, active compounds read low 1.02 | S. cerevisiae deletion strains, locus YPL078C, strain atp4, active compounds read low 1.06 | S. cerevisiae deletion strains, locus YPL106C, strain sse1, active compounds read low 0.987 | S. cerevisiae deletion strains, locus YPL240C, strain hsp82, active compounds read low 1.04 | S. cerevisiae deletion strains, locus YPL241C, strain CIN2, active compounds read low 1 and 0.988 | S. cerevisiae deletion strains, locus YPL256C, strain CLN2, active compounds read low 1 | S. cerevisiae deletion strains, locus YPR119W, strain clb2, active compounds read low 1 | S. cerevisiae deletion strains, locus YPR141C, strain kar3, active compounds read low 0.998 | S. cerevisiae deletion strains, locus YPR163C, strain tif3, active compounds read low 0.994 | S. cerevisiae deletion strains, locus YPR167C, strain met16, active compounds read low 1 | S. cerevisiae deletion strains, strain wtn01, active compounds read low 0.999 | S. cerevisiae strains, strain wild type, active compounds read low 1.01
